Compound activity as filed in PubChem BioAssay.
Sampled rows, rich in hits. Any-hit rate of the full collection: about 6%.
D3 ag: agonists of human D3 dopamine receptor. 410,000 tested, 0.58% active. D3R DiscoveRx beta-arrestin cells, luminescence, 90 min. P35462. max activation, %. AID 652048; in the data active = max activation above about 30%; note: 0% is about no effect
Target sequence (P35462 whole entry, looked up): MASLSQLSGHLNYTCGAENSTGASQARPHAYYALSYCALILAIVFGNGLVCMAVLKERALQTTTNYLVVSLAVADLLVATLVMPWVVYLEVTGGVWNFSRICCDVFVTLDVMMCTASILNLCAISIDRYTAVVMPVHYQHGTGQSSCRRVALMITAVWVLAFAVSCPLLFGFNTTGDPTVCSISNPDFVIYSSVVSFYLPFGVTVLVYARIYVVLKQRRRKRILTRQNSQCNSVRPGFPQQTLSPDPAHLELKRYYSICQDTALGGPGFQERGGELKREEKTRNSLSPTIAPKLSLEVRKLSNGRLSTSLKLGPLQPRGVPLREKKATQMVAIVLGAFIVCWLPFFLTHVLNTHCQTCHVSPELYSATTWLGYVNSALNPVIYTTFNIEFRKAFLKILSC
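Agonist-mode cell screen: cells plated at 1500/well and incubated overnight at 37 °C, then exposed to library compounds for 90 min at 37 °C. Detection reagent was added for 30–60 min at room temperature, and luminescence was read.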
D1 agonist: activates the human D1 dopamine receptor; AID 504660; HEK293 T-REx D1 cells, calcium flux, agonist mode; P21728; 360,000 tested, 1% active; activation, % at 2 µM; in the data active = activation above about 30%; note: 0% is about no effect
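Agonism was scored from calcium flux recorded over 180 s (1 read/s) after pintool compound addition, following a 10-cycle baseline. Cells were inducible force-coupled HEK293 TREx D1, plated overnight at 30 C and loaded with no-wash calcium dye.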
D1 antag: blocks dopamine activation of the human D1 receptor | 360,000 tested, 3.2% active | HEK293 TREx D1 cells, calcium flux, dopamine EC80; active compounds read low | AID 504652 | activity change, negative = inhibition, % at 10 µM | P21728; in the data active = activity change below about -30%; note: % is set by controls: 0 for no effect and ±100 for the full control effect
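Using tetracycline-induced force-coupled D1 Hek293 cells and a calcium dye, signals were followed for 180 s after compound, then for 180 s after EC80 dopamine, to detect inhibitors.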
BCR signal inh: chronic active BCR signaling inhibition. ABC-DLBCL IkBa-CBG/CBR reporter, luminescence ratio, 4 h. Potency, µM (top dose mostly 46.1 µM), inactives show at the highest dose activity change, negative = inhibition, hits mostly inhibitors. 340,000 tested, 0.05% active; active = well fitted inhibition curve with a large enough effect in the signal ratio, with a control signal flat, not every such curve was filed as active; inconclusive = small, poorly fitted or top-dose-only effect, or effect the other way, or a change in a side signal; the % refers to the signal ratio;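 note: potency is the fitted concentration of half-maximal effect; plate controls were basal doxycycline-induced cells for no effect and cells given 10 µM MG132 for full effect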
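Concentration-response series (up to 46 uM) were applied to TMD8 dual-reporter cells for 4 h at 37C with doxycycline. Green/red ratio, after filter-overlap correction, defined %Activity; red signal alone was normalised to basal cells and zero luminescence.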
D3 antag: D3 dopamine receptor (human) antagonism; 360,000 tested, 2.5% active; D3R cells, DiscoveRx beta-arrestin luminescence, antagonist mode; active compounds read low; AID 652054; max response, negative = inhibition, %; in the data active = max response below about -50%; inconclusive = no clear call, values can overlap the other calls; note: % is set by controls: 0 for no effect and ±100 for the full control effect
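Cells expressing the human receptor were seeded at 1500 cells/well, incubated overnight at 37 degrees C in 5% CO2, then exposed to library compounds with dopamine controls for 90 minutes at 37 degrees C before luminescent detection.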
D1 potentiator: enhances dopamine response at the human D1 receptor | HEK293 TREx D1 cells, calcium flux, dopamine EC20 potentiation | potentiation, % at 10 µM | 360,000 tested, 0.036% active | AID 504651; in the data active = potentiation above about 30%; note: 0% is about no effect
Numbers without * were called inactive; ? = inconclusive; . = no result given.

SMILES | D3 ag | D1 agonist | D1 antag | BCR signal inh | D3 antag | D1 potentiator
CC1(C)Oc2ccc3ccc(=O)oc3c2[C@@H](O)[C@@H]1O | 87.4* | 7.1 | -3.6 | -8.1% | 0.0 | 1.3
Cc1ccc(-c2nnc(Nc3cccc(Cl)c3)c3ccccc23)cc1S(=O)(=O)N1CCCCC1 | 5.1 | 0.4 | 8.0 | . | . | -0.8
c1ccc(Oc2ccccc2-c2cc(NCCc3cccnc3)n3nccc3n2)cc1 | -2.2 | . | . | . | 4.4 | .
Cc1oc(-c2ccccc2Cl)nc1CS(=O)(=O)CC(=O)NCc1ccc(F)cc1 | -18.2 | 4.3 | -17.9 | . | . | 0.4
O=C(CSc1nccc(-c2cccs2)n1)Nc1ccc(F)c(Cl)c1 | 3.3 | 2.4 | -39.0* | -0.7% | 2.6 | -7.0
CC(=O)N1CC(C)Sc2ccc(S(=O)(=O)NCCc3ccc(C)cc3)cc21 (configuration not stated) | 3.2 | 31.2* | -2.0 | -7.5% | -15.7 | -2.7
CC(=O)C1=C(C)NC2=C(C(=O)c3ccccc32)C1c1ccccc1 (configuration not stated) | -8.2 | 0.8 | 5.6 | ? | -52.3* | -1.8
O=C(NCCN1CCOCC1)c1csc2c1CCCCC2 | 16.0 | 0.6 | -0.7 | -7.3% | -52.1* | 13.8
CC(=O)c1ccc(N2CCN(C(=O)Nc3ccc(F)cc3)CC2)cc1 | . | 13.6 | -11.1 | 1.9% | . | -5.3
CC(=O)Nc1ccc(/C=N/NS(=O)(=O)c2cc(C)ccc2C)cc1 | -3.5 | 3.7 | -5.2 | 4.9% | 3.1 | 3.2
CCOC(=O)N/N=C\c1ccc(-c2cccc(C(F)(F)F)c2)o1 | -7.4 | 2.6 | -5.4 | -5.2% | -7.8 | -1.8
CCN1CCN(Cc2cccc(Oc3ccccc3)c2)CC1 | -27.7 | 8.0 | -1.6 | -2.7% | -52.3* | -3.3
O=c1c2cc3c(cc2nc2sc(Nc4ccc(F)c(Cl)c4)nn12)OCO3 | 5.3 | 54.8* | 5.3 | . | . | 3.0
CCc1nc2c(OCc3cccc(Cl)c3)cccn2c1N(C)C(=O)c1ccco1 | -0.5 | . | . | . | 13.7 | .
Cc1ccc(N(C(=O)c2nsc(Cl)c2Cl)C(C(=O)NC2CCCC2)c2ccc(O)cc2)cc1C (configuration not stated) | -31.1 | 2.1 | -19.2 | ? | -51.9* | -4.5
Cc1ccc(S(=O)(=O)N/N=C\c2cccnc2)cc1 | 4.6 | 0.3 | 13.1 | ? | -7.1 | -5.1
COc1cccc(C(C(=O)NCc2ccco2)N(C(=O)Cn2nnc3ccccc32)C2CC2)c1OC (configuration not stated) | 1.0 | 2.6 | 0.4 | 4.1% | -53.3* | -4.3
CC(=O)N1CCCc2cc(S(=O)(=O)NCc3cccc(C)c3)ccc21 | 10.8 | 8.5 | -23.6 | . | . | -0.9
O=[N+]([O-])c1cccnc1S(=O)(=O)c1ccccc1 | -8.6 | 2.6 | -16.9 | ? | -73.6* | -12.2
CCOC(=O)C1=C(CSc2nc(CC)c(C)cc2C#N)OC(N)=C(C#N)C1c1ccc(OC)cc1 (configuration not stated) | 2.3 | 7.2 | 3.8 | ? | 2.7 | -0.8
CCOC(=O)NC(NC(=S)Nc1ccc(OC)cc1)C(Cl)(Cl)Cl (configuration not stated) | -1.6 | 2.5 | -33.9* | 3.3% | -6.4 | -10.4
Cc1nc([N+](=O)[O-])c(Br)n1CC(=O)c1cccc([N+](=O)[O-])c1 | 5.8 | 5.8 | -13.7 | ? | -50.6* | -1.9
Nc1c(C(=O)Nc2cccc(F)c2)sc2nc(-c3cccs3)ccc12 | -1.1 | 32.5* | -7.1 | . | . | -3.5
O=C(COC(=O)c1ccc(CO)cc1)c1ccc(S(=O)(=O)N2CCCCC2)cc1 | 1.8 | 10.6 | -31.6* | 0.0% | -4.6 | -6.2
CCOC(=O)NC(NC(=S)Nc1ccccc1OC)C(Cl)(Cl)Cl (configuration not stated) | -7.3 | 1.8 | -2.7 | 7.3% | -26.0 | -3.8
CC(OC(=O)c1c2c(nc3ccccc13)/C(=C\c1ccc3c(c1)OCO3)CCC2)C(=O)Nc1ccc(S(N)(=O)=O)cc1 (configuration not stated) | -2.4 | 17.4 | -5.2 | 7.2% | 6.6 | 1.8
